Measurements: PubChem BioAssay (NCATS)
Records with an inconclusive call do not appear. Activity calls are given as the source filed them. Unless noted, calls follow the shape of the dose curve; as a rule, active = well fitted curve in either direction with a large enough effect (not every such curve was filed as active); inconclusive = small, poorly fitted or top-dose-only effect, or another doubt; inactive = flat fitted curve, though single readings scatter.

Test system: not listed separately
Experiment: AP1 Signaling Pathway (AID 357);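 also: ME-180 reporter cells stimulated with EGF at its EC50 level; % is scaled to controls: 0 for no effect and ±100 for the full control effect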
Conditions: ME-180 (cervical carcinoma) AP-1-bla reporter, EGF-induced, beta-lactamase ratio, 5 h; at 7.69 µM (top of the series) unless noted
Summary of the method: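 Read-out was the 460nm/530nm emission ratio (excitation 405nm) after CCF4 loading for 2.5 hours at room temperature. Cells carried an AP-1-driven beta-lactamase reporter, were stimulated with EC50 EGF plus compound for 5 hours, and AC50 values came from titrations.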

Question: For `COc1ccc2[nH]cc(CCNc3ncnc4ccc(-c5ccccc5OC)cc34)c2c1`, which activity change, negative = inhibition is on record?
Answer: -28.6% (inactive)

Question: Which activity change, negative = inhibition does the source give for `COc1cccc(-c2cncnc2NCc2ccccc2OC)c1` here?
Answer: -3.02% (inactive)

Question: For `COc1cccc(Cn2c(=O)c(CCc3ccccc3)nc3cnc(N4CCN(C)CC4)nc32)c1`, which activity change, negative = inhibition is on record?
Answer: -3.73% (inactive)

Question: For `O=c1cnc2cnc(OCc3ccccc3)nc2n1CCc1ccccc1`, which activity change, negative = inhibition is on record?
Answer: -5.47% (inactive)

Question: With `O=C(c1cnccn1)N1CCC[C@@]2(CCN(c3cccc(-c4ccccc4)c3)C2)C1` as the molecule, how does the activity change, negative = inhibition read?
Answer: -18.4% (inactive)

Question: With `COc1ccc(CNc2nc(-c3cccnc3)nc3ccccc23)c(OC)c1` as the molecule, how does the activity change, negative = inhibition read?
Answer: -16.7% (inactive)

Question: For `O=C(c1ccco1)N1CCC2(CC1)CN(c1cccc(-c3ccccc3)c1)C2`, which activity change, negative = inhibition is on record?
Answer: -23.1% (inactive)

Question: Which activity change, negative = inhibition does the source give for `CN(C)c1ncc2nc(CCc3ccccc3)c(=O)n(Cc3cccs3)c2n1` here?
Answer: 16.2% (inactive)

Question: Which activity change, negative = inhibition does the source give for `CN1CCN(c2ncc3nc(CCc4ccccc4)c(=O)n(Cc4cccs4)c3n2)CC1` here?
Answer: -5.44% (inactive)

Question: With `CN1CCN(c2ncc3nc(-c4cn(C)c5ccccc45)c(=O)n(CCC#N)c3n2)CC1` as the molecule, how does the activity change, negative = inhibition read?
Answer: -1.18% (inactive)

Target: Cytochrome P450 1A2 (Homo sapiens) (UniProt P05177)
Sequence (P05177 whole entry, looked up): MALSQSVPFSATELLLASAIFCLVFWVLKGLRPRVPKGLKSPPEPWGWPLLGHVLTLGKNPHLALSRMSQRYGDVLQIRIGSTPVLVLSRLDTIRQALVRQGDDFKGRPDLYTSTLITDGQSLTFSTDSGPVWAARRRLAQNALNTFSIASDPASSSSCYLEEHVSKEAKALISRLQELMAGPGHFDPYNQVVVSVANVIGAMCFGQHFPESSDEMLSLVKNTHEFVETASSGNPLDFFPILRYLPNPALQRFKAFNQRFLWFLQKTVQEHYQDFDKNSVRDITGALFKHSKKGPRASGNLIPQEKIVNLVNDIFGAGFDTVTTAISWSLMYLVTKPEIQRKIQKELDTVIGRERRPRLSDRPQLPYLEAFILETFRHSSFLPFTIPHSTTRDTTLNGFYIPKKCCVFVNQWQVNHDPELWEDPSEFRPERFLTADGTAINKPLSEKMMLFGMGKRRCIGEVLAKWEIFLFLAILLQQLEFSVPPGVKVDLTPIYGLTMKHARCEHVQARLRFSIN
Experiment: p450-cyp1a2 (AID 410; calls by dose curve; also: potency is read from the fitted curve at half-maximal effect)
Conditions: recombinant CYP1A2, luciferin-ME demethylation, luminescence; series mostly up to 57 µM
Summary of the method: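 Read-out is luminescence from luciferin produced by CYP1A2 demethylation of Luciferin-ME (100uM, at Km). Detection reagent stopped the 60 min NADPH-dependent reaction; signals were normalized to 57 uM furafylline.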

Question: Which Potency does the source give for `COc1ccc2[nH]cc(CCNc3ncnc4ccc(-c5ccccc5OC)cc34)c2c1` here?
Answer: 7.94 µM (active)

Question: With `COc1cccc(-c2cncnc2NCc2ccccc2OC)c1` as the molecule, how does the Potency read?
Answer: 3.98 µM (active)

Question: With `CN(C)c1ncc2nc(CCc3ccccc3)c(=O)n(Cc3cccs3)c2n1` as the molecule, how does the Potency read?
Answer: 1.58 µM (active)

Question: Which Potency does the source give for `CN1CCN(c2ncc3nc(CCc4ccccc4)c(=O)n(Cc4cccs4)c3n2)CC1` here?
Answer: 15.8 µM (active)

Question: With `CN1CCN(c2ncc3nc(-c4cn(C)c5ccccc45)c(=O)n(CCC#N)c3n2)CC1` as the molecule, how does the Potency read?
Answer: 15.8 µM (active)

Test system: not listed separately
Experiment: NFAT Signaling Pathway (AID 444);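 also: carbachol stimulus at about its EC50 of 1 µM final; % is scaled to controls: 0 for no effect and ±100 for the full control effect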
Conditions: Jurkat NFAT-bla M1, carbachol, beta-lactamase ratio, 5 h; at 7.69 µM (top of the series) unless noted
Summary of the method: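 Jurkat cells with NFAT-driven β-lactamase reporter and co-expressed M1 receptor, stimulated with carbachol (final 1 uM, ~EC50), compound titration, 5 h at 37 °C. CCF4 loaded 1 h at RT; 460/530 nm ratio gave %activity and AC50.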

Question: With `COc1ccc2[nH]cc(CCNc3ncnc4ccc(-c5ccccc5OC)cc34)c2c1` as the molecule, how does the activity change, negative = inhibition read?
Answer: 20.2% (inactive)

Question: Which activity change, negative = inhibition does the source give for `COc1cccc(-c2cncnc2NCc2ccccc2OC)c1` here?
Answer: 6.93% (inactive)

Question: For `COc1cccc(Cn2c(=O)c(CCc3ccccc3)nc3cnc(N4CCN(C)CC4)nc32)c1`, which activity change, negative = inhibition is on record?
Answer: 8.33% (inactive)

Question: With `O=c1cnc2cnc(OCc3ccccc3)nc2n1CCc1ccccc1` as the molecule, how does the activity change, negative = inhibition read?
Answer: -27.9% (inactive)

Question: For `O=c1cnc2cnc(Oc3ccccc3)nc2n1Cc1cccs1`, which activity change, negative = inhibition is on record?
Answer: -1.41% (inactive)

Question: With `O=C(c1cnccn1)N1CCC[C@@]2(CCN(c3cccc(-c4ccccc4)c3)C2)C1` as the molecule, how does the activity change, negative = inhibition read?
Answer: 7.34% (inactive)

Question: With `COc1ccc(CNc2nc(-c3cccnc3)nc3ccccc23)c(OC)c1` as the molecule, how does the activity change, negative = inhibition read?
Answer: 6.84% (inactive)

Question: With `CN(C)c1ncc2nc(CCc3ccccc3)c(=O)n(Cc3cccs3)c2n1` as the molecule, how does the activity change, negative = inhibition read?
Answer: -16.3% (inactive)

Question: For `CN1CCN(c2ncc3nc(CCc4ccccc4)c(=O)n(Cc4cccs4)c3n2)CC1`, which activity change, negative = inhibition is on record?
Answer: 4.5% (inactive)

Question: Which activity change, negative = inhibition does the source give for `COc1ccc(Oc2ncc3nc(CCc4ccccc4)c(=O)n(CCC#N)c3n2)cc1` here?
Answer: 3.1% (inactive)

Question: For `CN1CCN(c2ncc3nc(-c4cn(C)c5ccccc45)c(=O)n(CCC#N)c3n2)CC1`, which activity change, negative = inhibition is on record?
Answer: 23.5% (inactive)
